# Results published in PubChem BioAssay AID651597 (National Center for Advancing Translational Sciences (NCATS), 2012).
# The campaign covered roughly 1,100 compounds. About 390 (35%) were called active. Not shown: some 30% with an inconclusive outcome. Calls follow the shape of the dose curve; as a rule, active = well fitted inhibition curve with a large enough effect; inconclusive = small, poorly fitted or top-dose-only effect; inactive = flat fitted curve, though single readings scatter. Some of the results follow. Where a call stands in place of a potency, no number is given.
# Target: Luciferin 4-monooxygenase (Photinus pyralis) (UniProt P08659)
# Test: qHTS of Nrf2 Activators: Hit Validation in Secondary FLuc Assay; also: nearly all actives have a fitted effect of over 65% in size
# Details: firefly luciferase inhibition counter-screen, luminescence; series mostly up to 57.5 µM
# Summary of the method: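 Counter-screen on purified firefly luciferase with ATP and D-luciferin at Km concentrations; compounds flagged if they inhibit the enzyme, indicating possible reporter stabilization rather than ARE activation.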
# Potency is read from the fitted curve at half-maximal effect.
row,Structure (SMILES),Potency
1,c1ccc(N2CC3CCc4ccccc4C3=N2)cc1 (stereo not given),3.01 µM (active)
2,NC(=O)N/N=C/c1ccccc1OC(=O)c1ccccc1Br,10.7 µM (active)
3,COC(=O)c1cc(S(=O)(=O)C(C)C)c(S(C)=O)s1 (stereo not given),inactive
4,Cc1cc(C)n(S(=O)(=O)/C=C/c2ccccc2)n1,inactive
5,Cc1nc(NCc2ccco2)nc2c1C(=O)CC(C)C2 (stereo not given),inactive
6,O=C(Nc1cc2nn(-c3ccccc3)nc2cc1Cl)c1ccco1,0.849 µM (active)
7,O=C(Nc1nnc(-c2ccccc2F)s1)Nc1ccccc1F,inactive
8,CC(C)(C)c1csc(NC(=O)CCS(=O)(=O)c2ccc(F)cc2)n1,inactive
9,N#Cc1nc(-c2ccco2)oc1N1CCCC1,inactive
10,CC(C)Cc1cc(-c2ccco2)c(C#N)c(N)n1,inactive
11,Cn1c(=O)c(C(=O)NNC(=O)c2ccccc2F)c(O)c2ccccc21,inactive
12,Cc1ccc(C(=O)OCc2c(C)noc2C)cc1NC(=O)c1ccco1,inactive
13,Cc1nc2sc(C(=O)c3ccccc3)c(N)c2c2c1CCCC2,1.9 µM (active)
14,COc1ccc(-c2csc3nc(-c4cccnc4)nc(Cl)c23)cc1OC,12 µM (active)
15,O=C(/C=C/c1ccco1)Nc1cccc(S(=O)(=O)N2CCOCC2)c1,13.5 µM (active)
16,COC(=O)c1sccc1NC(=O)c1cccc(F)c1,inactive
17,[O-][n+]1onc2c3ccnnc3ccc21,inactive
18,O=C(Nc1nnc(-c2ccccc2F)s1)C1CCCO1 (stereo not given),10.7 µM (active)
19,O=C(N/N=C/c1cn[nH]c1-c1ccccc1)c1ccco1,inactive
20,COc1ccccc1NC(=O)c1cc(Cl)nc2ccccc12,inactive
21,O=C(Nc1nnc(-c2cccs2)s1)C1CC1,inactive
22,COc1ccccc1C(=O)NCc1nc2cccnc2n1Cc1ccc(F)cc1,inactive
23,COc1ccc(-c2cc3ccccc3c(=O)o2)cc1,0.478 µM (active)
24,Cc1ccc(NC(=O)/C=C/c2ccc([N+](=O)[O-])s2)cc1,inactive

row,Structure (SMILES),Potency
1,O=C(O)c1ccc(/C=C2\COc3ccccc3C2=O)cc1,9.53 µM (active)
2,COc1ccc([N+](=O)[O-])cc1NC(=O)c1ccco1,inactive
3,CN1C2CCC1/C(=C\c1ccc(F)cc1)C(=O)/C2=C/c1ccc(F)cc1,inactive
4,CNc1nc(N)c([N+](=O)[O-])c(Nc2cccc(Cl)c2)n1,inactive
5,c1coc(CSc2ncnc3c2oc2ccccc23)c1,5.36 µM (active)
6,O=C(/C=C/Nc1ccc(F)cc1)c1cccs1,0.19 µM (active)
7,Cc1cc(=O)oc2cc(NC(=O)c3ccccc3Cl)ccc12,5.36 µM (active)
8,C/C(=N\Nc1ccc2nncn2n1)c1ccc(Cl)s1,inactive
9,Clc1ccc(/C=C/c2ncc3ccccn23)cc1,1.51 µM (active)
10,Cc1cccc(-c2nnc(-c3cccc4ccccc34)o2)c1,0.675 µM (active)
11,CCNc1nc(NCC)nc(N(C)/N=C/c2ccco2)n1,inactive
12,COc1cc2c(cc1NC(=O)c1ccccc1F)CCCC2,8.49 µM (active)
13,COc1cc(NC(=S)Nc2ccccn2)c(OC)cc1Cl,inactive
14,CC(=O)Nc1nc2cccc([N+](=O)[O-])c2s1,inactive
15,Cc1cc(C)c2c(NC(=S)NC(=O)c3ccccc3)nn(C)c2n1,inactive
16,CSc1nsc(SC)c1NC(=O)Nc1ccccn1,inactive
17,O=C(Nc1nc2c(ccc3ccccc32)s1)c1ccco1,4.78 µM (active)
18,CCCNC(=O)c1ccc(S(=O)(=O)c2ccc(OC)cc2)c([N+](=O)[O-])c1,inactive
19,COc1cccc(-c2nc(-c3ccccc3)no2)c1,0.151 µM (active)
20,Cc1cccc2cc3c(nc12)-c1ccccc1C3=O,10.7 µM (active)
21,O=[N+]([O-])c1cccc(/C=C/c2ccccn2)c1,10.7 µM (active)
22,Oc1[nH]c2ccccc2c1N=NC(=S)N1CCOCC1,9.53 µM (active)
23,O=C(NC1CCCCC1)N(c1ccccc1)c1nnc(-c2cccc([N+](=O)[O-])c2)s1,16.9 µM (active)
24,c1ccc(-c2noc(-c3cccc4ccccc34)n2)cc1,0.953 µM (active)

row,Structure (SMILES),Potency
1,O=[N+]([O-])c1cccc(-c2cnc3ccccc3n2)c1,inactive
2,COc1ccc(NC(=O)c2cc(-c3cccs3)on2)c(OC)c1,inactive
3,O=C(Nc1ccc(Cl)cn1)c1cnn2cccnc12,2.39 µM (active)
4,O=c1cc(-c2ccccc2Cl)oc2c(Br)ccc(O)c12,2.39 µM (active)
5,C=C(C)CNC(=S)N/N=C(\C)c1ccc(Cl)s1,inactive
6,O=C(NN=Cc1cccc([N+](=O)[O-])c1)c1cccc2ccccc12,inactive
7,CS/C(=C\C(=O)c1ccco1)Nc1ccccc1Cl,2.69 µM (active)
8,C[n+]1c2n(c3ccccc31)N=C(c1ccccc1)CS2,inactive
9,Clc1nc(NCc2ccco2)nc(N2CCCCC2)n1,inactive
10,N#C/C(=C\c1c(Oc2ccc(Cl)cc2)nc2ccccn2c1=O)C(=O)NC1CCS(=O)(=O)C1 (stereo not given),inactive
11,Cc1ccc(O)c(NC(=O)c2cccc(NC(=O)c3ccco3)c2)c1,12 µM (active)
12,COC(CN(C(=O)CCl)C(C(=O)NC1CCCCC1)c1ccccc1C)OC (stereo not given),inactive
13,O=C(/C=C/c1ccccc1Cl)Nn1cnc2ccccc2c1=O,inactive
14,Cn1c(=O)oc2cc(NC(=O)CCl)ccc21,inactive
15,CCn1c(NC(=O)c2ccccc2)nc2ccccc21,9.53 µM (active)
16,O=C(/C=C/c1ccc2c(c1)OCO2)c1ccc(O)cc1O,1.9 µM (active)
17,FC(F)(F)c1cc(-c2ccco2)nc(-n2nnc3ccccc32)n1,inactive
18,COCCNc1ccc(-c2nc(-c3ccco3)no2)cc1[N+](=O)[O-],0.478 µM (active)
19,COC(=O)C1=C(C)N(c2ccc(Br)cc2)C(=O)/C1=C\c1ccco1,inactive
20,Cn1c(SCC(=O)N/N=C/C=C\c2ccccc2[N+](=O)[O-])nc2ccccc21,inactive
21,Oc1ccccc1Nc1nc2ccccc2n2nnnc12,10.7 µM (active)
22,Cc1cc(Cl)cc2sc(NC(=O)c3ccco3)nc12,1.69 µM (active)
